Among the data in PubChem BioAssay (EPA / NIEHS) are outcome and AC50 values, retold here.

Results filed as inconclusive are left out. Calls of active or inactive are those of the source. The calls were made as follows: active = hit-call score of the fitted dose curve at least 0.9, where 1 is the maximum; inconclusive = response in the unintended direction; inactive = score below 0.9.

Broadly, the AC50 is the concentration giving half of the maximal activity seen.

Assay [1] addresses human Mitogen-Activated Protein Kinase 1 (MAPK 1), MAPK1 (gene 5594) (UniProt P28482). Nature of the assay: NVS_ENZ_hMAPK1: NovaScreen (NVS) Enzymatic Assay for human Mitogen-Activated Protein Kinase 1 (MAPK 1) (AID 2283175). In short, it runs like this:
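Cell-free recombinant human MAPK1 enzymatic assay, fluorescence/electrophoretic mobility shift read at 1 h; loss of signal vs DMSO. Primary screen in duplicate at 25 uM; actives (e.g. ≥30% inhibition) run as concentration-response up to 50 uM.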

In assay [2] the target is Glycogen synthase kinase-3 beta (Homo sapiens) (UniProt P49841). The assay is described as follows: NVS_ENZ_hGSK3b: NovaScreen (NVS) Enzymatic Assay for human Glycogen Synthase Kinase-3 beta (GSK3b) (AID 2283165). In short, it runs like this: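 Recombinant enzyme with specific fluorescent substrate, 1 h, product separated by electrophoretic mobility shift. Primary duplicate screen at 25 uM; actives (e.g. 30% inhibition) followed in singleton concentration-response to 50 uM. Signal loss fitted versus DMSO.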
Sequence of Glycogen synthase kinase-3 beta (Homo sapiens) (P49841 whole entry, looked up): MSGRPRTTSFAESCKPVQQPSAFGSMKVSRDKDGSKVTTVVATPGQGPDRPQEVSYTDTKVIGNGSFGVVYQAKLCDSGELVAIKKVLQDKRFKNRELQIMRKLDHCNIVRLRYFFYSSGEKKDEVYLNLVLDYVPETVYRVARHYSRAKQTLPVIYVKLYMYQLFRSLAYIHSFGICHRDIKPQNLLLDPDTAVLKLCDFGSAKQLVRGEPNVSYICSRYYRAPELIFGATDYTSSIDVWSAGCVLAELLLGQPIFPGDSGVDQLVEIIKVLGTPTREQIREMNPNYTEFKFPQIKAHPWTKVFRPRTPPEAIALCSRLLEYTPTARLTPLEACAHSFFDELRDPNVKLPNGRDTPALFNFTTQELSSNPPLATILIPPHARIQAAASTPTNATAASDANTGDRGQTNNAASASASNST

Assay [3] addresses human Insulin Receptor (InsR), INSR (gene 3643) (UniProt P06213). The assay is described as follows: NVS_ENZ_hInsR: NovaScreen (NVS) Enzymatic Assay for human Insulin Receptor (InsR) (AID 2283168). In short, it runs like this:
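Cell-free enzyme assay read 1 h post-dose by fluorescence after substrate/product mobility-shift separation. Duplicate 25 uM primary screen, then singleton concentration-response up to 50 uM for compounds passing threshold; loss of signal vs DMSO.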

For assay [4], the target named is human Phosphodiesterase 4A1 (PDE4A1), PDE4A (gene 5141) (UniProt P27815). The assay is described as follows: NVS_ENZ_hPDE4A1: NovaScreen (NVS) Enzymatic Assay for human Phosphodiesterase 4A1 (PDE4A1) (AID 2283191). In outline: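 Fluorescent substrate turnover by recombinant PDE4A1 read after 1 h by mobility-shift separation. Primary duplicate screen at 25 uM; hits retested in concentration series with a 50 uM maximum, relative to DMSO.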
Sequence of human Phosphodiesterase 4A1 (PDE4A1), PDE4A (gene 5141) (P27815 whole entry, looked up): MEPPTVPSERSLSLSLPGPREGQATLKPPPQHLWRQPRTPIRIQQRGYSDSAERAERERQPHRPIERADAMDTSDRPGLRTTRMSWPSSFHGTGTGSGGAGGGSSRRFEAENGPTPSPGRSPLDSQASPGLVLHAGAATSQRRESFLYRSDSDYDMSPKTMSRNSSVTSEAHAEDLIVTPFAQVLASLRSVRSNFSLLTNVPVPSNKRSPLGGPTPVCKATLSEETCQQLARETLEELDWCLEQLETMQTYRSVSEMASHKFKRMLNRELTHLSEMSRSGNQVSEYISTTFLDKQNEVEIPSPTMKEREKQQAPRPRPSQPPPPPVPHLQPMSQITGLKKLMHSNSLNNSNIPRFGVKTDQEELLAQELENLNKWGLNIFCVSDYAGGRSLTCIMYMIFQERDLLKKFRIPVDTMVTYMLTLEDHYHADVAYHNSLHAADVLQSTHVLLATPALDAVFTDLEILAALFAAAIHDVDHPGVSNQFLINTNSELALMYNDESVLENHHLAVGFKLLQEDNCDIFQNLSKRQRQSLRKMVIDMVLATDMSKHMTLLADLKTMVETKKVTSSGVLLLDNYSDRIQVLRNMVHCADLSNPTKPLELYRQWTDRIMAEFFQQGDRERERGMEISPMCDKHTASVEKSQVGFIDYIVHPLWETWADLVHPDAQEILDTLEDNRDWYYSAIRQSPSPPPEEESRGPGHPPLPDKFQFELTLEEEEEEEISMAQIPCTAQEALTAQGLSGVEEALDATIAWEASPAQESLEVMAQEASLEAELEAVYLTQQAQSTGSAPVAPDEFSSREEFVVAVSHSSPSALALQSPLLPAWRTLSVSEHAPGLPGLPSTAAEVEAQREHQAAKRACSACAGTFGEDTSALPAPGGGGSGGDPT

Assay [5] has as its target human Phosphodiesterase 5 (PDE5), PDE5A (gene 8654) (UniProt O76074). The assay is described as follows: NVS_ENZ_hPDE5: NovaScreen (NVS) Enzymatic Assay for human Phosphodiesterase 5 (PDE5) (AID 2283194). In short, it runs like this:
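Screening began in duplicate at 25 uM, with actives taken into concentration-response. Enzyme activity of recombinant PDE5 toward its substrate was measured at 1 h by fluorescence mobility-shift detection, relative to DMSO controls.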

Assay [6] deals with human NIMA (Never In Mitosis Gene A)-Related Kinase 2 (NEK2), NEK2 (gene 4751) (UniProt P51955). The assay is described as follows: NVS_ENZ_hNEK2: NovaScreen (NVS) Enzymatic Assay for human NIMA (Never In Mitosis Gene A)-Related Kinase 2 (NEK2) (AID 2283188). In short, it runs like this:
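Compounds were first screened in duplicate at 25 uM, with actives followed up in concentration series. Recombinant NEK2 activity, cell-free, was read 1 h after dosing by fluorescence intensity after mobility-shift separation. Signal loss was scored against DMSO.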

Assay [7] addresses human Matrix Metalloproteinase-7 (MMP7), MMP7 (gene 4316) (UniProt P09237). Nature of the assay: NVS_ENZ_hMMP7: NovaScreen (NVS) Enzymatic Assay for human Matrix Metalloproteinase-7 (MMP7) (AID 2283183). In outline: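 Compounds first tested at 25 uM in duplicate, then at up to 50 uM in concentration series if active. Protease activity measured by fluorescence intensity 1 h after dosing, with fitting relative to DMSO.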

Assay [8] addresses human Janus Kinase 2 (Jak2), JAK2 (gene 3717) (UniProt O60674). Nature of the assay: NVS_ENZ_hJak2: NovaScreen (NVS) Enzymatic Assay for human Janus Kinase 2 (Jak2) (AID 2283169). In outline:
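Single-point duplicate screen at 25 uM, with hits run in concentration series to a 50 uM top dose. Substrate-product separation by mobility shift with fluorescence detection, 1 h post-dosing; DMSO baseline.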

Assay [9] has as its target human MET Proto-Oncogene, Receptor Tyrosine Kinase (MET), MET (gene 4233) (UniProt P08581). Nature of the assay: NVS_ENZ_hMet: NovaScreen (NVS) Enzymatic Assay for human MET Proto-Oncogene, Receptor Tyrosine Kinase (MET) (AID 2283180). In outline:
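Hits from a 25 uM duplicate screen were retested in concentration series up to 50 uM. Enzyme activity was measured by fluorescence after electrophoretic separation of product from substrate, 1 h after compound addition, relative to DMSO.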

Assay [10] concerns the target human p21 Activated Kinase 4 (PAK4), PAK4 (gene 10298) (UniProt O96013). Nature of the assay: NVS_ENZ_hPAK4: NovaScreen (NVS) Enzymatic Assay for human p21 Activated Kinase 4 (PAK4) (AID 2283189). In outline:
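Extracted PAK4 enzyme activity read by fluorescence with mobility-shift separation 1 h after chemical addition. Duplicate single-concentration screen at 25 uM, DMSO as negative control.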

Assay [11] deals with human Matrix Metalloproteinase-9 (MMP9), MMP9 (gene 4318) (UniProt P14780). The assay is described as follows: NVS_ENZ_hMMP9: NovaScreen (NVS) Enzymatic Assay for human Matrix Metalloproteinase-9 (MMP9) (AID 2283190).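 Also: cell-free recombinant MMP9 protease activity read by fluorescent substrate signal; active means inhibition seen as loss of fluorescence signal versus DMSO.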 In outline: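 Inhibition was scored as loss of fluorescence signal against DMSO controls. The recombinant protease was exposed to chemicals for 1 hour before reading; initial testing used 25 uM in duplicate.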
Sequence of human Matrix Metalloproteinase-9 (MMP9), MMP9 (gene 4318) (P14780 whole entry, looked up): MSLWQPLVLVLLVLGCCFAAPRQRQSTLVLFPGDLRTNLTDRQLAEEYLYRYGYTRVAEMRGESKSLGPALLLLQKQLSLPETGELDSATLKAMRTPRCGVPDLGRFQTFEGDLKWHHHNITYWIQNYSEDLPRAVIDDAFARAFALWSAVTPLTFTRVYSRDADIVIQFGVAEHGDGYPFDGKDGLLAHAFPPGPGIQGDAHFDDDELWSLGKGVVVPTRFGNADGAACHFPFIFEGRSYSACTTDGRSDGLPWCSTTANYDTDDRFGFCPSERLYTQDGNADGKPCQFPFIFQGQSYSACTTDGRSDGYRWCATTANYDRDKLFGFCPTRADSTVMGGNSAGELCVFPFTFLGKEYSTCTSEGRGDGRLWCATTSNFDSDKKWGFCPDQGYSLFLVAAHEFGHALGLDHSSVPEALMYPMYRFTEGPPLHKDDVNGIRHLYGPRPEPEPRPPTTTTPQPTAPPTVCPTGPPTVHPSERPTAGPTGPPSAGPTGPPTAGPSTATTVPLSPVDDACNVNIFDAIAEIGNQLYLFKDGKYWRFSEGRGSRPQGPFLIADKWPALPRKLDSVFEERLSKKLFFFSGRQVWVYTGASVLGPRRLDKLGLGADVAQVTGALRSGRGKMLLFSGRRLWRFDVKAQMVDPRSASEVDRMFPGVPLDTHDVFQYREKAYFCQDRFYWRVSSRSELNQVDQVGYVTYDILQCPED

Assay [12] addresses human MAP Kinase-Activated Protein Kinase 2 (MAPKAPK2), MAPKAPK2 (gene 9261) (UniProt P49137). Nature of the assay: NVS_ENZ_hMAPKAPK2: NovaScreen (NVS) Enzymatic Assay for human MAP Kinase-Activated Protein Kinase 2 (MAPKAPK2) (AID 2283178). In outline: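 Chemicals screened in duplicate at 25 uM, then to 50 uM top concentration in concentration-response, against recombinant human MAPKAPK2; substrate conversion read 1 hr post-dosing by fluorescence after electrophoretic mobility-shift separation, loss-of-signal relative to DMSO.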

Assay [13] deals with Mitogen-activated protein kinase 3 (Homo sapiens) (UniProt P27361). The assay is described as follows: NVS_ENZ_hMAPK3: NovaScreen (NVS) Enzymatic Assay for human Mitogen-Activated Protein Kinase 3 (MAPK 3) (AID 2283177). In outline: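 Chemicals were first tested in duplicate at 25 uM, with hits re-run as concentration series (max 50 uM). Recombinant enzyme activity, measured 1 h post-dose in a cell-free format, was read by fluorescence/mobility shift relative to DMSO.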
Sequence of Mitogen-activated protein kinase 3 (Homo sapiens) (P27361 whole entry, looked up): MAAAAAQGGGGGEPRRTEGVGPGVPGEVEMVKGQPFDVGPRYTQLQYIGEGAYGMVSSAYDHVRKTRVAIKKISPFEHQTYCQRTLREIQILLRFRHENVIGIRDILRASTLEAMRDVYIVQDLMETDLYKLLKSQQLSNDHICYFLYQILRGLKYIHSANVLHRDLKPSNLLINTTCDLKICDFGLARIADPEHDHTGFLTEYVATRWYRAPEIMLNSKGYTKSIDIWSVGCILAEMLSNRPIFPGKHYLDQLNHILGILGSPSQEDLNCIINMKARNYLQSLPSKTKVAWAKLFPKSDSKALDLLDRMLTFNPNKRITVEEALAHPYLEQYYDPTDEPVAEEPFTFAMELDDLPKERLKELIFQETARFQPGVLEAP

The target of assay [14] is human Matrix Metalloproteinase-3 (MMP3), MMP3 (gene 4314) (UniProt P08254). Nature of the assay: NVS_ENZ_hMMP3: NovaScreen (NVS) Enzymatic Assay for human Matrix Metalloproteinase-3 (MMP3) (AID 2283185). In short, it runs like this: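 Fluorescent substrate turnover by recombinant MMP3 read after 1 h, signal loss scored against DMSO. Compounds first run in duplicate at 25 uM single dose, then actives confirmed by concentration series.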
Sequence of human Matrix Metalloproteinase-3 (MMP3), MMP3 (gene 4314) (P08254 whole entry, looked up): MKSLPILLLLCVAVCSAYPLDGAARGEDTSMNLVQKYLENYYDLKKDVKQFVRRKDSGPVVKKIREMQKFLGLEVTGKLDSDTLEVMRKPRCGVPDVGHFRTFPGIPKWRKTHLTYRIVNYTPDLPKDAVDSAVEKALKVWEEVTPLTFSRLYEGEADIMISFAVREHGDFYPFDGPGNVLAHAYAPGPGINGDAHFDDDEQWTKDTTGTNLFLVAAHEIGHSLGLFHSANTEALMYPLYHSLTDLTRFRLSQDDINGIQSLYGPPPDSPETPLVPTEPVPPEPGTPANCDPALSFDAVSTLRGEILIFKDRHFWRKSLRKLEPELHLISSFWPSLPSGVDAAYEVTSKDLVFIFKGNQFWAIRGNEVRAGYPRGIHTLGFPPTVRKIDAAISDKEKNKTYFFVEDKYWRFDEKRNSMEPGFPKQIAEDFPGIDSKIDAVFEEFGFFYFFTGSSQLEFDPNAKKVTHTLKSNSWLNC

The target in assay [15] is human IkappaB Kinase alpha (IKKa), CHUK (gene 1147) (UniProt O15111). Nature of the assay: NVS_ENZ_hIKKa: NovaScreen (NVS) Enzymatic Assay for human IkappaB Kinase alpha (IKKa) (AID 2283167). In outline:
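Compounds first run in duplicate at 25 uM, those meeting threshold (e.g. 30% inhibition) retested to maximum 50 uM. Enzyme activity of recombinant IKKa measured by fluorescence with electrophoretic mobility shift separation, 1 hour post-dosing, DMSO baseline.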

Assay [16] addresses Collagenase 3 (Homo sapiens) (UniProt P45452). Nature of the assay: NVS_ENZ_hMMP13: NovaScreen (NVS) Enzymatic Assay for human Matrix Metalloproteinase-13 (MMP13) (AID 2283182). In short, it runs like this:
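Recombinant MMP13 cleaving fluorescent substrate, cell-free, measured 1 h after dosing. Primary duplicate screen at 25 uM; actives tested in concentration-response up to 50 uM; loss of signal relative to DMSO.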

The target of assay [17] is cAMP-dependent protein kinase catalytic subunit alpha (Homo sapiens) (UniProt P17612). Nature of the assay: NVS_ENZ_hPKA: NovaScreen (NVS) Enzymatic Assay for human Protein Kinase A (PKA) (AID 2283192). In outline:
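Cell-free kinase activity read by fluorescence after mobility-shift separation of substrate and product, 1 h post-dosing. Single-concentration duplicate screen (25 uM) preceded singleton concentration series (top 50 uM); loss of signal versus DMSO.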

Assay [18] deals with human Matrix Metalloproteinase-2 (MMP2), MMP2 (gene 4313) (UniProt P08253). Nature of the assay: NVS_ENZ_hMMP2: NovaScreen (NVS) Enzymatic Assay for human Matrix Metalloproteinase-2 (MMP2) (AID 2283184). In outline:
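Compounds first screened in duplicate at a single 25 uM, with actives followed up in concentration series. Recombinant human MMP2 cleaves a fluorogenic substrate; fluorescence taken at 1 h, inhibition fitted relative to DMSO.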

Sequence of human Matrix Metalloproteinase-7 (MMP7), MMP7 (gene 4316) (P09237 whole entry, looked up): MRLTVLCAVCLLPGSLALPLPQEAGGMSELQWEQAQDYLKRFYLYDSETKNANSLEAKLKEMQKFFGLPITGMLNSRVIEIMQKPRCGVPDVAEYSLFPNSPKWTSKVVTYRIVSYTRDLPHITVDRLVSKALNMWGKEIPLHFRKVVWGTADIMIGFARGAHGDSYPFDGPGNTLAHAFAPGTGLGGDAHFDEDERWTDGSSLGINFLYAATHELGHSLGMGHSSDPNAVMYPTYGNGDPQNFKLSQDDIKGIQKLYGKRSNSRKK
Sequence of human Janus Kinase 2 (Jak2), JAK2 (gene 3717) (O60674 whole entry, looked up): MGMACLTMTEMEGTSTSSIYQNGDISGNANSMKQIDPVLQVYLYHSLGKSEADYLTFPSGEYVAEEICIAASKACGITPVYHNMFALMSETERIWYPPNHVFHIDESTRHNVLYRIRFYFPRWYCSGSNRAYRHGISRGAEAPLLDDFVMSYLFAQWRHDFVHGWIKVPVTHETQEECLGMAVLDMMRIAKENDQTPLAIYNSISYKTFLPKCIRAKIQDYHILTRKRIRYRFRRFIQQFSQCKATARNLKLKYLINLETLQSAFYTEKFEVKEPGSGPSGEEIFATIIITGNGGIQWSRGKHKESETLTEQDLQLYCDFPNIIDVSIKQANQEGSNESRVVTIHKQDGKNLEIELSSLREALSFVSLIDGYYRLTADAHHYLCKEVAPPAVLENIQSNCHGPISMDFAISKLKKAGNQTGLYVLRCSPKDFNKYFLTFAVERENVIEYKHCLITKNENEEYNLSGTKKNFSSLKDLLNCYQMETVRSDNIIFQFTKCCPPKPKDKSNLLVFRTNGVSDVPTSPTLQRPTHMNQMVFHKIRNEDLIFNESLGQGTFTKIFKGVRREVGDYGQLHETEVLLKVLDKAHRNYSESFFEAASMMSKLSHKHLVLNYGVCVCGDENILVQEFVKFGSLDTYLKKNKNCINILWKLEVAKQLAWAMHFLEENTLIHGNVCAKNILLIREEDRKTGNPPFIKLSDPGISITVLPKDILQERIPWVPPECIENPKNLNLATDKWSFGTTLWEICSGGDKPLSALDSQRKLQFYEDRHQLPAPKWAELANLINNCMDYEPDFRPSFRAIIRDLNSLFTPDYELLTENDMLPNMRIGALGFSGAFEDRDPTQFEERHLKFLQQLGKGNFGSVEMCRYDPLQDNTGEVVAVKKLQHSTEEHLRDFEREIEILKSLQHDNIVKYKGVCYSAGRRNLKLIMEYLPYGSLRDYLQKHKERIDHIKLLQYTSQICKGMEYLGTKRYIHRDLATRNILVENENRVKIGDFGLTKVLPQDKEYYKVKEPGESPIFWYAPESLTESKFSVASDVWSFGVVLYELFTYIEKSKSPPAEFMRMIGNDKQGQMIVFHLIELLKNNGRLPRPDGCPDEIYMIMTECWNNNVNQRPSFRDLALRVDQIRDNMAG
Sequence of human MAP Kinase-Activated Protein Kinase 2 (MAPKAPK2), MAPKAPK2 (gene 9261) (P49137 whole entry, looked up): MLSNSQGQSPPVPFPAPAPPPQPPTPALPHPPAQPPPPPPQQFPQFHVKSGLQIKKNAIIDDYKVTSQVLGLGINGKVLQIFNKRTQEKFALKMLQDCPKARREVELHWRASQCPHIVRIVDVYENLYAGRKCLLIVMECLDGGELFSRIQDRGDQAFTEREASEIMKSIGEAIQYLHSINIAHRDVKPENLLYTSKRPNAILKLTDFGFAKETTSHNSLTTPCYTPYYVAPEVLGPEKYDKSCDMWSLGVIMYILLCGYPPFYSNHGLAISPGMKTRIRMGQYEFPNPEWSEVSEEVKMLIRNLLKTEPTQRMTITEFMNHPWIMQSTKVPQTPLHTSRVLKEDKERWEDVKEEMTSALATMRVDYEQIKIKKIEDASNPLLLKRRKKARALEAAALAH

Take `C=C(C)[C@H]1Cc2c(ccc3c2O[C@@H]2COc4cc(OC)c(OC)cc4[C@@H]2C3=O)O1`: the call in assay [1] was inactive.

Turning to `CCNc1nc(Cl)nc(NC(C)(C)C#N)n1`, the call in assay [2] and in assay [3] was inactive. Also, the results for the AC50 in assay [4] and in assay [5] were 0.39 µM (active) and 13.6 µM (active), respectively.

As to `CNC(=O)ON=C(C)SC`, in [6], the compound was classed as inactive.

`CCc1cnc(C2=NC(C)(C(C)C)C(=O)N2)c(C(=O)O)c1` (stereo not drawn): the AC50 in assay [7] was 8.62 µM (active).

Turning to `CCC(=NOC/C=C/Cl)C1=C(O)CC(C2CCOCC2)CC1=O` (stereo not drawn), the call in [3] was inactive.

With `CC[C@H](C)[C@H]1O[C@]2(C=C[C@@H]1C)C[C@@H]1C[C@@H](C/C=C(\C)[C@@H](O[C@H]3C[C@H](OC)[C@@H](O[C@H]4C[C@H](OC)[C@@H](NC)[C@H](C)O4)[C@H](C)O3)[C@@H](C)/C=C/C=C3\CO[C@@H]4[C@H](O)C(C)=C[C@@H](C(=O)O1)[C@]34O)O2`, the results for the AC50 in assay [8], in [4] and in assay [5] were 15.4 µM (active), 25 µM (active) and 39.3 µM (active), respectively. Moreover, the compound was called inactive in assay [9], in assay [10] and in assay [11].

`N#CSCSC#N`: the call in assay [2], in assay [12] and in [7] was inactive.

For `CSc1nc(NC(C)C)nc(NC(C)C)n1`, the results for the AC50 in [4] and in assay [5] were 3.43 µM (active) and 5.79 µM (active), respectively.

`CN(C)C(=O)Nc1cccc(C(F)(F)F)c1`: the result in assay [13] was inactive.

For `O=c1ccc(=O)[nH][nH]1`, the compound was called inactive in assay [8].

With `O=C(O)c1cc(Oc2ccc(C(F)(F)F)cc2Cl)ccc1[N+](=O)[O-]`, the outcome in assay [11] and in [4] was inactive.

In the case of `CC(C1CC1)C(O)(Cn1cncn1)c1ccc(Cl)cc1` (stereo not drawn), the call in assay [13] was inactive.

For the compound `CC1=NNC(=O)N(/N=C/c2cccnc2)C1`, the AC50 in assay [2] was 32.8 µM (active). Besides, the outcome in [14] was inactive.

Take `S=C1NCCN1`: the outcome in [15], in assay [13], in [12], in assay [9], in [16] and in assay [7] was inactive. In addition, the call in assay [14], in assay [11] and in assay [17] was inactive.

With `C#CC(C)(C)NC(=O)c1cc(Cl)cc(Cl)c1`, in assay [14], the compound was classed as inactive.

Turning to `Cc1ccn2nc(S(=O)(=O)Nc3c(F)cccc3F)nc2n1`, the compound was called inactive in assay [13], in [18] and in assay [11].

Take `CCOP(=O)(OCC)Oc1cc(C)nc(C(C)C)n1`: the AC50 in assay [7] was 11.8 µM (active). In [14], the call was inactive.

As to `COP(=O)(OC)SCn1c(=O)oc2cc(Cl)cnc21`, the outcome in assay [11] was inactive.

As for `CC(C)[C@H](C(=O)O[C@H](C#N)c1cccc(Oc2ccccc2)c1)c1ccc(Cl)cc1`, the AC50 in assay [16] is 13 µM (active).
